Bioassay records deposited in PubChem by National Center for Advancing Translational Sciences (NCATS).
Compounds with a hit are over-represented: about 10% of the library has one in this group of screens.
ALDH1A1 inh: blocks purified human ALDH1A1 activity; P00352; Purified ALDH1A1, NADH fluorescence, propionaldehyde substrate; Potency, µM (top dose mostly 75.3 µM), for the others: at the highest dose activity, negative = inhibition, actives largely listed as inhibitors; 220,000 tested, 7.3% active; AID 1030;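 further: potency means the concentration at half of the fitted maximal effect; plate controls were no enzyme wells and a reference inhibitor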
Target sequence (P00352 whole entry, looked up): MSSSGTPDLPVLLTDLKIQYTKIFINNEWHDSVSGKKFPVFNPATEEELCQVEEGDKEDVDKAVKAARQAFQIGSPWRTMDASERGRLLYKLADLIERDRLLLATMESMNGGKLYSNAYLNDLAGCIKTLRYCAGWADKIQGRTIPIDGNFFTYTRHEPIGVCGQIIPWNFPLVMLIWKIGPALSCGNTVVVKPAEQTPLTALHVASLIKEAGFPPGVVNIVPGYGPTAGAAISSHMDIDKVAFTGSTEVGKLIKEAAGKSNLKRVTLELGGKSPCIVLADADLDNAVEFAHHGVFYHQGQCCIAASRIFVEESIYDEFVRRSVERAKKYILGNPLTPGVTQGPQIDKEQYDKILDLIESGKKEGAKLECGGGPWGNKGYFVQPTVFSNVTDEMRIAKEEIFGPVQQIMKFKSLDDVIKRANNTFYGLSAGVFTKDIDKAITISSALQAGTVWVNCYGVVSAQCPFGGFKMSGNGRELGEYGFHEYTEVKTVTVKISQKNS
12-hLO inh: inhibitors of human 12-lipoxygenase (ALOX12) | P18054 | purified 12-hLO, xylenol orange hydroperoxide absorbance | Potency, µM (series often up to 57.1 µM), for inactives: top-dose activity change, negative = inhibition, actives largely listed as inhibitors | 150,000 tested, 0.12% active; active means well fitted inhibition curve with a large enough effect; inconclusive means small, poorly fitted or top-dose-only effect; further: potency means the concentration at half of the fitted maximal effect; nearly all actives have a fitted effect of over 55% in size
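Hydroperoxide formation by human 12-lipoxygenase from 40 uM arachidonic acid was followed colorimetrically via ferric-xylenol orange complex, using the 573/405 nm absorbance ratio. Enzyme concentration was 150 nM, with 30 min reaction at room temperature.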
PNC assembly inh: blocks assembly of the perinucleolar compartment. PC3M PTB-GFP, PNC prevalence imaging, 16 h; stronger effect = lower value. activity change (PNC), negative = inhibition, % at 10 µM. 140,000 tested, 3.1% active. AID 2417;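 active means readout at or below -70, meaning at least 70% loss of cells showing the perinucleolar compartment, a nuclear body marking cancer cells; inconclusive means readout between -30 and a set limit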;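 further: plate controls were DMSO wells for no effect and camptothecin positive control wells for full effect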
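PC3M cells stably expressing PTB-GFP, 750–1000 cells/well, treated 16 h at 37 °C with compound (23 nl of library stock), in duplicate. After paraformaldehyde fixation and Hoechst stain, imaged at 20x; PNC prevalence scored by image analysis.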
Lamin A splicing: LMNA splicing modulation; HeLa LMNA splicing GFP/RFP minigene ratio, 48 h; Potency, µM (titrated, usually from 46.1 µM), for inactives: at the highest dose ratio change, negative = inhibition, most hits filed as inhibitors; 200,000 tested, 0.01% active; AID 1487; active means well fitted inhibition curve with a large enough effect in the signal ratio, with a control signal flat, not every such curve was filed as active; inconclusive means small, poorly fitted or top-dose-only effect, or effect the other way, or a change in a side signal; the % refers to the signal ratio; further: potency means the concentration at half of the fitted maximal effect
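Read-out is the ratio of GFP to DsRed2 object intensity, acquired by 488 nm laser-scanning cytometry on HeLa lamin A-EGFP minigene reporter cells. Compound incubation 48 hrs at 37 °C in Opti-MEM with 2% FBS; DMSO 0.5% final.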
HPGD block: HPGD (human) dehydrogenase inhibition; AID 894; 150,000 tested, 4.3% active; purified HPGD, NADH fluorescence kinetic, PGE2 substrate; P15428; Potency, µM, without a hit: top-dose activity change, negative = inhibition, hits mostly inhibitors; further: potency means the concentration at half of the fitted maximal effect
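20 nM HPGD preincubated 15 min at room temperature with compound in 50 mM Tris-HCl pH 8, 0.01% Tween 20. Started with 1 mM NAD+ and 30 uM prostaglandin E2; NADH fluorescence (360/450 nm) read 5 times over 30-s intervals, last minus first.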
* hit, by the source's call; ? = inconclusive; nt = no result given; [ ] = remark or other dose. Unless noted, the call rests on the fitted dose curve; in most records, active means well fitted inhibition curve with a large enough effect (not every such curve was filed as active); inconclusive means small, poorly fitted or top-dose-only effect, or another doubt; inactive means no such curve, though single readings can be large or run the other way. Unless noted, on the % scale 0 is the no-effect control and ±100 the full control effect.

SMILES	ALDH1A1 inh	12-hLO inh	PNC assembly inh	Lamin A splicing	HPGD block
Cc1cc(C=C2C(=O)NC(=S)NC2=O)c(C)n1C1CCCC1	7.08µM*	nt	nt	nt	nt
O=c1[nH]cnc2[nH]cc(CN3CCCCC3)c12	4.3%[13.5 µM]	7.6%[11.4 µM]	nt	nt	-0.1%
O=c1c2ccccc2nc(-c2ccco2)n1-c1ccncc1	28.2µM*	-0.7%	-6.4	?	-16.1%
C=C1CC[C@H](O)C/C1=C/C=C1\CCC[C@]2(C)[C@H]1CC[C@H]2[C@@H](C)CCCC(C)C	-14.3%[20.9 µM]	0.8%[25.6 µM]	nt	-13.0%	-5.1%
Cc1ccc(C(=O)NC(O)C(Cl)(Cl)Cl)cc1 (stereo unspecified)	0.4%	3.1%	?	-12.6%	14.1µM*
Cc1cccc(N2C(=O)NC(=O)/C(=C/c3ccc([N+](=O)[O-])o3)C2=O)c1	-4.1%	13.3%	-20.8	3.8%	12.6µM*
CON(C)C(=O)Nc1ccc(Cl)cc1	4.2%	-1.6%	-121.3*	3.2%	-6.4%
C[C@H](CC(C#N)(c1ccccc1)c1ccccc1)N1CCCCC1	10.7%[13.5 µM]	0.7%[11.4 µM]	nt	nt	-2.2%
CC(C)CCON=O	?	-1.1%	nt	?	-6.3%
C[C@@]12CC[C@H]3[C@@H](CC=C4C[C@H](OS(=O)(=O)O)CC[C@]43C)[C@H]1CCC2=O	nt	1.7%	nt	nt	nt
Cc1cc(OC(=O)c2cccs2)c2c3c(c(=O)oc2c1)CCCC3	12.6µM*	2.0%	22.5	?	-6.2%
OC1(c2ccc(Cl)cc2)CCN(Cc2c[nH]c3ccccc23)CC1	-3.2%	-3.7%	nt	?	-6.9%
CC[C@@H](CO)NC(=O)[C@@H]1C=C2c3cccc4[nH]cc(c34)C[C@H]2N(C)C1	3.55µM*	nt	nt	?	nt
C/C=C/c1ccc(OC)cc1	?	nt	nt	nt	-8.7%
COc1cc2c(cc1OC)[C@@]13CCN4CC5=CCO[C@H](CC(=O)O)[C@@H]([C@H]1N2)[C@H]5C[C@H]43	17.1%[13.5 µM]	3.9%[11.4 µM]	nt	nt	-10.8%
COc1cc(/C=C2/C(=O)N(c3ccccc3)N=C2C)ccc1OS(=O)(=O)c1ccccc1	?	-1.3%	?	-1.1%	20µM*
COc1ccccc1CCNC1CCCC(C)C1 (stereo unspecified)	18.2%	-0.5%	16.1	-15.0%	-5.8%
C=C(CC1CC(O)[C@]2(C)OC3CC4OC5C[C@]6(C)O[C@]7(C)CCC8OC9C[C@]%10(C)OC%11C(C)=CC(=O)OC%11CC%10OC9C[C@@H](C)C8OC7CC6O[C@]5(C)C/C=C\C4OC3CC2O1)C(=O)O (stereo partly specified)	3.98µM*	nt	nt	nt	nt
O=c1[nH]c(O)c(N=Nc2cc([N+](=O)[O-])ccc2O)c(=O)[nH]1	20µM*	nt	nt	-3.4%[46 µM]	nt
COc1cccc(CNC(=O)CSc2ccc(-c3ccco3)nn2)c1	12.6µM*	nt	nt	nt	nt
O=[N+]([O-])/C=C/c1c(OCc2ccccc2)ccc2ccccc12	-8.3%	-3.2%	24.7	?	15.8µM*
C[C@@]12CCC(Cl)C[C@H]1CCC1C2CC[C@]2(C)C(=O)CCC12 (stereo partly specified)	3.3%	1.7%	nt	15.9%	-8.5%
COc1ccc(C[C@@H](N)c2ccc(OC)cc2)cc1	8.6%[13.5 µM]	0.6%[11.4 µM]	nt	nt	2.3%
CN1CCC(C)(O)C2CCCCC21 (stereo unspecified)	10µM*	nt	nt	nt	nt
CCOC(=O)c1ccc(N2C(=O)CC(N3CCC(O)(c4ccc(Cl)cc4)CC3)C2=O)cc1 (stereo unspecified)	7.94µM*	-1.2%	21.4	-0.1%	-11.9%
SMILES	ALDH1A1 inh	12-hLO inh	PNC assembly inh	Lamin A splicing	HPGD block
Cc1ccc(C)c(OCC(=O)N2CCCN(C)CC2)c1	0.9%	2.4%	-112.3*	-22.2%	-1.2%
COc1ccc(C=O)cc1OC	11.2µM*	-5.7%	nt	nt	-14.4%
O=C(Cl)C(Cl)(Cl)Cl	-5.2%	2.4%	nt	nt	-1.9%
Cc1ccc(/C=C2\C(=O)NC(=O)N(CCc3ccc(F)cc3)C2=O)o1	5.01µM*	-20.5%	?	-12.8%	3.55µM*
COC(=O)/C=C/C(=O)N[C@@H]1CC[C@@]2(O)[C@H]3Cc4ccc(O)c5c4[C@@]2(CCN3CC2CC2)[C@H]1O5	-8.1%	nt	nt	nt	nt
CCC#N	?	0.2%	nt	nt	-16.6%
